This passage reports Inhibition results from ChEMBL document CHEMBL4513149, “CO-ADD screening of MMV (CH) - MMV compounds” (2021).

Measured potencies and affinities stand elsewhere.

For this test, the system named is Escherichia coli. Particulars: Concentration 20 uM; ASSAY_TEST Inhibition of Bacterial Growth; detection method Absorption (OD600); MEDIA CAMHB; plate type 384well; NBS; CORNING #3640; time 18 hr.
The Inhibition is the change of the read-out against control, counted positive when it falls. On to `Cc1ccc(NC(=O)c2cc(S(=O)(=O)NC(C)(C)C)ccc2C)nc1`, for which the Inhibition is on record as 8.11%.
For `C[C@H](c1ccc2c(c1)CCCC2)N(C)c1ncc2c(N)nc(N)nc2n1`, the Inhibition was found to be 11.2%.
In the case of `COc1ccc(-c2cnc3ccc(N4CCCC4)nn23)cc1OC`, the Inhibition is 7.3%.
As for `CC(C)(C)c1cc(C(=O)Nc2cccnc2)cc(C(=O)Nc2cccnc2)c1`, the Inhibition is 6.88%.
As for `CCNC(=O)C(C)Nc1nc(-c2cccnc2)nc2sc(C)c(C)c12` (configuration not stated), the figure is 10.74%; as for `CC(C(=O)N1CCCC1)N1CCN(S(=O)(=O)c2ccc(C(C)(C)C)cc2)CC1` (configuration not stated), -2.16%.
The figure for `O=C1COCc2ccc(Br)cc2N1Cc1ccc(C(F)(F)F)cc1` is 10.17%; for `O=C(NC1CC1)c1ccc(N2CCOc3ccc(Cl)cc32)s1` it is 8.85%; for `COCC(C)NC(=O)CSc1ncnc2sc(-c3ccccc3)cc12` (configuration not stated) it is 9.3%.
Take `Cc1cc(OCC(=O)Nc2ccc(C(C)C)cc2)n(C)c(=O)c1C#N`: the Inhibition is reported as 14.16%.
On to `COc1ccccc1C(C)NCC(=O)Nc1cc(C(F)(F)F)ccc1Cl` (configuration not stated), for which the Inhibition is 8.42%.
Regarding `CC[C@H](CO)NCCN[C@H](CC)CO.Cl.Cl`, the Inhibition is reported as -1.24%.
Consider `Cc1ccc(Oc2ccc(NC(=O)CNc3ccccc3N3CCCC3=O)cc2)cc1`, for which the Inhibition is given as 6.72%.
Take `c1cc(C2=NCCN2)cc(-c2cc(-c3ccc(C4=NCCN4)cc3)no2)c1`: the Inhibition came to 8.18%.
As for `O=C(Nc1cnc2ccccc2c1)c1cccc(-n2cnnn2)c1`, the figure is -2.29%; as for `c1ccc(-c2cc(N3CCCCC3)c3ccccc3n2)nc1`, 7.94%.
Take `CS(=O)(=O)c1cccc(-c2cnc3[nH]cc(-c4ccc(CCC(=O)O)cc4)c3c2)c1`: the Inhibition came out at 7.22%.
